Test results reported in PubChem BioAssay (NCATS).
Results filed as inconclusive are left out. The source made the active and inactive calls. Calls come from the whole dose curve; as a rule, active = well fitted inhibition curve with a large enough effect; inconclusive = small, poorly fitted or top-dose-only effect; inactive = flat fitted curve, though single readings scatter. Where a SMILES comes first, the peptide text is derived from it. [ ]: non-standard residue; d: D form. PhLac = O=C(O)[CH](O)Cc1ccccc1; NMeV = CN[CH](C(=O)O)C(C)C

biological target: Glutathione peroxidase 1 (Homo sapiens) (UniProt P07203); test: Primary qHTS Assay for Inhibitors of Recombinant Selenoprotein Glutathione Peroxidase 1 (GPX1) (AID 1845191); conditions: recombinant GPX1, GR-coupled NADPH fluorescence, 15 min; series mostly up to 48.8 µM; activity, negative = inhibition: at the top concentration; note: nearly all actives have a fitted effect of over 65% in size
Method in brief: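 10 nM GPX1 + cpd, 30 min RT; start w/ 1 mM GSH, 0.5 mM cumene hydroperoxide, 0.5 mM NADPH, 100 nM GR, 0.01% BSA; buffer 50 mM Tris-HCl pH 7.5, 2 mM EDTA, 150 mM NaCl; Fl 340/450, 0 & 15 min.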
% is set by controls: 0 for no effect and ±100 for the full control effect.

Glutathione peroxidase 1 (Homo sapiens), sequence (P07203 whole entry, looked up): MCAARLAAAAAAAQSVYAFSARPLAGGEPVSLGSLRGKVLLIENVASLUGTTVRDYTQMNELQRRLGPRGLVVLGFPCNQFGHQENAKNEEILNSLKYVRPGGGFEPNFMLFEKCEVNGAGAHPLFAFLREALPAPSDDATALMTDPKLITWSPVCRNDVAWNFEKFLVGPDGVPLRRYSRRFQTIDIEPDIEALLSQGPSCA

| Compound | activity, negative = inhibition | outcome | Potency |
| --- | --- | --- | --- |
| CC[C@H](/C=C/[C@@H](C)[C@H]1CC[C@H]2[C@@H]3CC=C4C[C@@H](O)CC[C@]4(C)[C@H]3CC[C@]12C)C(C)C | -3.99% [at 4.49 µM] (inactive) |  |  |
| c1ccc(Cc2ncc3c(n2)CCNCC3)cc1 | -4.04% (inactive) |  |  |
| C[C@@H]1O[C@@H](O[C@H]2[C@H](O[C@H]3CO[C@@H](O[C@H]4CC[C@@]5(C)C(CC[C@]6(C)C5CC[C@]57OC[C@@]8(CC[C@](C)(CO)CC85)[C@H](O)C[C@]76C)C4(C)C)[C@H](O[C@@H]4O[C@H](CO)[C@@H](O)[C@H](O)[C@H]4O)[C@H]3O)O[C@H](CO)[C@@H](O)[C@@H]2O)[C@H](O)[C@H](O)[C@H]1O (some centres undefined) |  | inactive [at 15.3 µM] |  |
| COC(=O)C1=CO[C@@H](O[C@@H]2O[C@H](CO[C@@H]3O[C@H](COC(=O)/C=C/c4ccc(O)cc4)[C@@H](O)[C@H](O)[C@H]3O)[C@@H](O)[C@H](O)[C@H]2O)[C@@H]2C(CO)=CC[C@H]12 | 2.15% [at 15.3 µM] (inactive) |  |  |
| CC1(C)CC[C@]2(C(=O)O)CC[C@]3(C)C(=CCC4[C@@]5(C)C[C@H](O)[C@H](O[C@@H]6OC[C@H](O)[C@H](O)[C@H]6O)[C@@](C)(CO)C5CC[C@]43C)[C@@H]2C1 (some centres undefined) |  | inactive [at 15.3 µM] |  |
| CC(C)C(C(=O)N1CCCC1C(=O)O)N(C)C(=O)C(O)Cc1ccccc1 (centres undefined) (H-[PhLac]-[NMeV]-Pro-OH; configuration not given here) |  | inactive [at 27.7 µM] |  |
| C[C@@H]1CC[C@]2(C(=O)O[C@@H]3O[C@H](CO)[C@@H](O)[C@H](O)[C@H]3O)CC[C@]3(C)C(=CCC4[C@@]5(C)C[C@@H](O)[C@H](O)C(C)(C)C5CC[C@]43C)C2[C@]1(C)O (some centres undefined) |  | inactive [at 15.3 µM] |  |
| C=CC1(C)C=C2C(O)CC3C(C)(C(=O)O)CCCC3(C)C2CC1 (centres undefined) |  | inactive [at 27.7 µM] |  |
| CC(=O)[C@@H]1CC[C@]2(C(=O)O)CC[C@]3(C)C(CCC4[C@@]5(C)CC[C@H](O)C(C)(C)C5CC[C@]43C)C12 (some centres undefined) | -6.72% [at 27.7 µM] (inactive) |  |  |
| CC1(C)CC(=O)N(CCCCN2CCN(c3ncccn3)CC2)C(=O)C1 | -1.7% (inactive) |  |  |
| O=C(CCO[C@@H]1O[C@H](CO)[C@@H](O)[C@H](O)[C@H]1O)c1ccc(O)cc1 | -12.4% [at 27.7 µM] (inactive) |  |  |
| COC(=O)C1(Cc2ccc(O)cc2)OC(=O)C(OC)=C1c1ccc(O)cc1 (centres undefined) |  | inactive [at 27.7 µM] |  |
| COc1cc([C@H]2OC[C@]3(OC(C)=O)[C@@H](c4ccc(O[C@@H]5O[C@H](CO)[C@@H](O)[C@H](O)[C@H]5O)c(OC)c4)OC[C@H]23)ccc1O | -7.16% [at 15.3 µM] (inactive) |  |  |
| CC(=O)O[C@@H]1[C@@H](OC(=O)/C=C/c2ccccc2)[C@H](C)O[C@@H](O[C@H]2[C@@H]3C=CO[C@@H](O[C@@H]4O[C@H](CO)[C@@H](O)[C@H](O)[C@H]4O)[C@@H]3[C@@]3(CO)O[C@@H]23)[C@@H]1OC(C)=O | -8.07% [at 15.3 µM] (inactive) |  |  |
| CC1CCC2(C(=O)OC3OC(CO)C(O)C(O)C3O)CCC3(C(=O)O)C(=CCC4C5(C)CCC(OC6OC(C)C(O)C(O)C6O)C(C)(C)C5CCC43C)C2C1C (centres undefined) |  | inactive [at 15.3 µM] |  |
| O=C1N(CC2CCCCN2)CCN1c1ccccc1 (centres undefined) |  | inactive |  |
| Cc1coc2c1CC1OC1(C)CCC1OC1(C)C2 (centres undefined) |  | inactive |  |
| CC(CO[C@@H]1O[C@H](COC(=O)/C=C/c2ccc(O)c(O)c2)[C@@H](O)[C@H](O)[C@H]1O)C1(O)COC(=O)C1 (some centres undefined) | -6.97% [at 27.7 µM] (inactive) |  |  |
| OCC1OC(Oc2cc(O)c3c(c2)OC(c2ccc(O)cc2)C(O)C3)C(O)C1O (centres undefined) | 2.74% [at 27.7 µM] (inactive) |  |  |
| CCNC(=O)[C@H]1O[C@H](n2cnc3c(NCC(c4ccccc4)c4ccccc4)nc(C(=O)NCCNC(=O)NC4CCN(c5ccccn5)CC4)nc32)[C@H](O)[C@@H]1O |  | inactive |  |
| CC1CCCC2OC2C(=O)c2c(O)cc(O)cc2CC(=O)O1 (centres undefined) |  | inactive |  |
| CN1C(=O)N[C@@H](Cc2c[nH]c3c(Cl)cccc23)C1=O | 0.915% (inactive) |  |  |
| CCC(=O)O[C@]1(C(=O)CCl)[C@@H](C)C[C@H]2[C@@H]3C[C@H](F)C4=CC(=O)C=C[C@]4(C)[C@@]3(F)[C@@H](O)C[C@@]21C |  |  | inactive |
| C[C@@H]1O[C@@H](O[C@H]2[C@H](OC(=O)[C@]34CCC(C)(C)C[C@H]3C3=CCC5[C@@]6(C)CC[C@H](O[C@@H]7O[C@H](CO[C@@H]8OC[C@H](O)[C@H](O)[C@H]8O)[C@@H](O)[C@H](O)[C@H]7O)C(C)(C)C6CC[C@@]5(C)[C@]3(C)C[C@H]4O)OC[C@@H](O)[C@@H]2O)[C@H](O)[C@H](O)[C@H]1O[C@@H]1OC[C@H](O)[C@H](O[C@@H]2OC[C@@H](O)[C@H](O)[C@H]2O)[C@H]1O (some centres undefined) |  | inactive [at 9.52 µM] |  |
